Several values for one entry are separate records, joined by “and”; a condition that tells them apart may be missing. Equal values may be shown once. Inconclusive results are not listed. Activity calls are given as the source filed them. Unless noted, the call rests on the fitted dose curve; in most records, active means well fitted curve in the direction sought with a large enough effect; inconclusive means small, poorly fitted or top-dose-only effect, or another doubt; inactive means no such curve, though single readings can be large; an effect the other way counts as inactive or inconclusive.
Experiments:
[1] = molecular target: Cellular tumor antigen p53 (Homo sapiens) (UniProt P04637); test: Primary qHTS for small molecule compounds that upregulate eGFP-tagged delta133p53alpha (in N-terminal) cells. (AID 2060322); conditions: NCI-H358 eGFP-delta133p53alpha fluorescence, 24 h; activation: hits give high values;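 further: cells pre-induced with doxycycline then dosed without doxycycline; 0% = DMSO vehicle and 100% = reference activator; nearly all actives have a fitted effect of over 75% in size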
How it was run: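 NCI-H358 cells pre-induced 24 h with 10 ng/ml doxycycline for eGFP-delta133p53alpha, plated dox-free and exposed 24 h at 37C to titrated compounds. Fixed, Hoechst-stained; gated GFP peak intensity by laser scanning cytometry, normalized to DMSO (0%) and 57.5 uM 5-azacytidine (100%).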

[2] = molecular target: Cellular tumor antigen p53 (Homo sapiens) (UniProt P04637); test: Primary qHTS for small molecule compounds that upregulate eGFP-tagged delta133p53alpha (in C-terminal) cells. (AID 2060324); conditions: NCI-H358 delta133p53alpha-eGFP (C-terminal tag), GFP fluorescence imaging, 24 h; series mostly up to 57.5 µM;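 further: 0% = DMSO wells and 100% = 57.5 µM 5-azacytidine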
How it was run: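 Doxycycline (100 ng/ml, 24 h) first induced the eGFP fusion in NCI-H358 C-terminal-tag cells. Washed-out cells then received titrated compounds for 24 h at 37 °C before paraformaldehyde fixation, Hoechst staining and cytometric GFP quantification.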

[3] = molecular target: Aldehyde dehydrogenase, mitochondrial (Homo sapiens) (UniProt P05091); test: qHTS for Inhibitors of the Aldehyde Dehydrogenase Family (ALDH2) Validation screens (AID 2061302; active means well fitted inhibition curve with a large enough effect; title and protocol of this record describe different tests;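 further: plate controls were DMSO vehicle for no effect and maximal DPI positive control response for full effect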); conditions: ALDH inhibition qHTS; series mostly up to 42.6 µM
[4] = molecular target: Retinaldehyde dehydrogenase 3 (Homo sapiens) (UniProt P47895); test: qHTS for Inhibitors of the Aldehyde Dehydrogenase Family (ALDH1A3) Validation screen (AID 2061312); conditions: ALDH1A3 enzyme inhibition qHTS validation, fluorescence; series mostly up to 84.7 µM; further: on the % scale 0 is the no-effect control and ±100 the full control effect; nearly all actives have a fitted effect of over 45% in size

Sequence of Cellular tumor antigen p53 (Homo sapiens) (P04637 whole entry, looked up, the tested form may be a part): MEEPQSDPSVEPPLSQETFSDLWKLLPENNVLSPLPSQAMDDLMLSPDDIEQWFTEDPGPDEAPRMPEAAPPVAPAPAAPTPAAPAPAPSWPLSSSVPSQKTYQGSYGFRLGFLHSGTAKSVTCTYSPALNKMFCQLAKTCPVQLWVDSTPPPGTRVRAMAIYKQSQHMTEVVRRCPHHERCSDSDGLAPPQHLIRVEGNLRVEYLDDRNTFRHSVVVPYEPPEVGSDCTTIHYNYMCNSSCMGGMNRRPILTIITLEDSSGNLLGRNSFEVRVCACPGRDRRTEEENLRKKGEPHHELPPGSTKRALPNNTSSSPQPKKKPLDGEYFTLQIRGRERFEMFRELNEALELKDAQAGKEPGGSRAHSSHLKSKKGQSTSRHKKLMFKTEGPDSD

Nc1ncnc2c1nc(Sc1ccc(Cl)cc1)n2[C@H]1OC2COP(=O)(O)O[C@@H]2C1O (some centres not stated)
inactive: activation [1] 27.8% | Potency [2] | Potency [3] | Potency [4]

CCN(CC)CCNC(=O)c1ccc(NC(C)=O)cc1
inactive: activation [1] 18.6% and -9.2% | Potency [2] | Potency [3] | Potency [4]

CCCC(CCC)C(=O)OC1CC2CCC(C1)[N+]2(C)C (configuration not stated)
inactive: activation [1] -17.7% | Potency [2] | Potency [3] | Potency [4]

C[C@](N)(Cc1ccc(O)cc1)C(=O)O
inactive: activation [1] -4.18% and 8.39% | Potency [2] | Potency [3] | Potency [4]

NC1=NCC2c3ccccc3Cc3ccccc3N12 (configuration not stated)
inactive: activation [1] -14.2% and -12.4% | Potency [2] | Potency [3] | Potency [4]

CO/N=C(\C(=O)N[C@@H]1C(=O)N2C(C(=O)O)=C(COC(C)=O)CS[C@H]12)c1csc(N)n1
inactive: activation [1] 2.44% | Potency [2] | Potency [3] | Potency [4]

CCC1C(=O)OCC1Cc1cncn1C (configuration not stated)
inactive: activation [1] -0.565% and -54.1% and -41.4% | Potency [2] | Potency [3] | Potency [4]

COCCc1ccc(OCC(O)CNC(C)C)cc1 (configuration not stated)
inactive: activation [1] 4.18% and 10.1% | Potency [2] | Potency [3] | Potency [4]

CCCOc1ccccc1-c1nc2n[nH]nc2c(=O)[nH]1
inactive: activation [1] -19.5% | Potency [2] | Potency [3] | Potency [4]

Cc1nc(N=Nc2ccc(S(=O)(=O)O)cc2S(=O)(=O)O)c(COP(=O)(O)O)c(C=O)c1O
inactive: activation [1] -9.78% | Potency [2] | Potency [3] | Potency [4]

CCCn1c(=O)c2[nH]c(C3CCCC3)nc2n(CCC)c1=O
inactive: activation [1] -35.5% | Potency [2] | Potency [3] | Potency [4]

CCOC(=O)[C@H](CCc1ccccc1)N[C@@H](C)C(=O)N1[C@H](C(=O)O)C[C@H]2CCCC[C@@H]21
inactive: activation [1] -16.3% | Potency [2] | Potency [3] | Potency [4]

COc1ccc(-c2ccc(N)[n+](CCCC(=O)O)n2)cc1
inactive: activation [1] -20% | Potency [2] | Potency [3] | Potency [4]

Nn1nnc2ccccc21
inactive: activation [1] 15.1% | Potency [2] | Potency [3] | Potency [4]

C[N+](C)(C)CCCCCCCCCC[N+](C)(C)C
inactive: activation [1] -20.9% and 13% | Potency [2] | Potency [3] | Potency [4]

O=C(Nc1ccccc1)c1cc([N+](=O)[O-])ccc1Cl
inactive: activation [1] 24.9% | Potency [2] | Potency [3] | Potency [4]

Oc1cc(O)c2c(c1)O[C@H](c1ccc(O)c(O)c1)[C@@H](O)C2
inactive: activation [1] -7.14% | Potency [2] | Potency [3] | Potency [4]

CC(=O)OCC1=C(C(=O)O)N2C(=O)[C@@H](NC(=O)Cc3cccs3)[C@H]2SC1
inactive: activation [1] 27.7% and 1.09% | Potency [2] | Potency [3] | Potency [4]

CNC(=O)[C@H]1O[C@@H](n2cnc3c(NCc4cccc(I)c4)ncnc32)[C@H](O)[C@@H]1O
inactive: activation [1] -36.7% | Potency [2] | Potency [3] | Potency [4]

OCCN1CCN(CCCN2c3ccccc3Sc3ccc(Cl)cc32)CC1
inactive: activation [1] -6.69% and -35.6% | Potency [2] | Potency [3] | Potency [4]

CN(C)CCOC(C)(c1ccccc1)c1ccccn1 (configuration not stated)
inactive: activation [1] -7.21% | Potency [2] | Potency [3] | Potency [4]

Cn1cc(C(=O)OCC2CCN(CCNS(C)(=O)=O)CC2)c2ccccc21
inactive: activation [1] -16.5% | Potency [2] | Potency [3] | Potency [4]

CCN(CC)CC(=O)Nc1c(C)cccc1C
inactive: activation [1] -3.35% and -7.58% | Potency [2] | Potency [3] | Potency [4]

CC(C)[C@@H]1CC[C@@H](C)C[C@@H]1P(=O)(c1ccccc1)c1ccccc1
inactive: activation [1] -3.04% | Potency [2] | Potency [3] | Potency [4]

CC(=O)OC(C)C[N+](C)(C)C (configuration not stated)
inactive: activation [1] 10.7% and 1.73% | Potency [2] | Potency [3] | Potency [4]

Cn1c(=O)c2[nH]c(C3CCCC3)nc2n(C)c1=O
inactive: activation [1] 3.95% | Potency [2] | Potency [3] | Potency [4]

CCCCNC(=O)NS(=O)(=O)c1ccc(C)cc1
inactive: activation [1] -35.6% and -11.9% | Potency [2] | Potency [3] | Potency [4]

O=C(O)c1cccnc1C(=O)O
inactive: activation [1] -17.2% | Potency [2] | Potency [3] | Potency [4]

From PubChem BioAssay (NCATS)
